# Shown are actives, neighbours in structure and some others; about 11% of the full set was active somewhere.
# BAZ2B inh: qHTS Assay for Inhibitors of BAZ2B. hit rate 4.4% among 360,000. AID 504333, 2011. AlphaScreen BAZ2B-H3K14Ac peptide displacement. Potency, µM (doses to about 114 µM), usual class: inhibitors. Bromodomain adjacent to zinc finger domain protein 2B (Homo sapiens), Q9UIF8; further: nearly all actives have a fitted effect of over 60% in size
#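 Compounds, titrated to a top concentration of 110 uM, were incubated 30 min at room temperature with preformed BAZ2B/acetyl-K14 H3 peptide complex (50 nM each). Proximity signal was measured by AlphaScreen after 20 min with beads.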
# L3MBTL1 inh: qHTS Assay for the Inhibitors of L3MBTL1. AlphaScreen L3MBTL1–H3K9me1 peptide binding. AID 485360, 2010. hit rate 0.66% among 230,000. Potency, µM (series often up to 57.1 µM), hits mostly inhibitors. Lethal(3)malignant brain tumor-like protein 1 (Homo sapiens), Q9Y468; further: nearly all actives have a fitted effect of over 60% in size
#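 Displacement of a biotinylated histone H3(1-15) peptide monomethylated at Lys9 (75 nM) from L3MBTL1 (50 nM) was measured by AlphaScreen after a 30 min room-temperature compound incubation; cefsulodin titration served as intraplate control.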
# G9a inh-1: qHTS Assay for Inhibitors of Histone Lysine Methyltransferase G9a; G9a H3K9 monomethylation, AlphaScreen, 2 h; Potency, µM (titrated, usually from 102 µM), actives largely listed as inhibitors; AID 504332, 2011; Histone-lysine N-methyltransferase EHMT2 (Homo sapiens), Q96KQ7; hit rate 8.8% among 350,000; further: nearly all actives have a fitted effect of over 75% in size
# Target sequence (Q96KQ7 913-1193 limits assumed): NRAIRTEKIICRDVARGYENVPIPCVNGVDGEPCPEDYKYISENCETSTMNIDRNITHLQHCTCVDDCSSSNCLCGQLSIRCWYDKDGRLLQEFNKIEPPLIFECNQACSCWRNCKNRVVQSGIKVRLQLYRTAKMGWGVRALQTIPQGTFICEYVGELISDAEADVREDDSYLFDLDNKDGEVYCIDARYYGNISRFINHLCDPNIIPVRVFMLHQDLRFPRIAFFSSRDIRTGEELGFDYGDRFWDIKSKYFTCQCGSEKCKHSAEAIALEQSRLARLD
#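 Step 1: enzyme (final 20 nM) with compound, 15 min RT. Step 2: substrate peptide 500 nM and SAM 20 uM, 2 h RT. Step 3: anti-H3K9me1 antibody and AlphaScreen beads, 10 min, then plate read.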
# HP1b binding inh: HTS for Inhibitors of HP1-beta Chromodomain Interactions with Methylated Histone Tails; AlphaScreen HP1-beta / biotin-H3K9me3 peptide binding; AID 540317, 2011; Chromobox protein homolog 1 (Homo sapiens), P83916; Potency, µM (highest dose often 114 µM), hits mostly inhibitors; hit rate 0.56% among 390,000; further: nearly all actives have a fitted effect of over 70% in size
# Target sequence (P83916 whole entry, looked up): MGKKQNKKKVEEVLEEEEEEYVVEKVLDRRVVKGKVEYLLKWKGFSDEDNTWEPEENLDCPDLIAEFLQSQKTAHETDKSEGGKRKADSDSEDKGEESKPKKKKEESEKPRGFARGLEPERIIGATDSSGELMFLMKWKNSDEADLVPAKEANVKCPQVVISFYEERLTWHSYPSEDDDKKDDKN
#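 HP1-beta protein (50 nM final) preincubated 30 min at room temperature with biotinylated H3(1-18)K9me3 peptide (50 nM) in PBS pH 7.4, 0.01% Tween-20, then compound added for 30 min. AlphaScreen streptavidin donor/nickel chelate acceptor beads (10 ug/mL final), 30 min dark, luminescence read.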
# JMJD2A Tudor inh: qHTS Assay for Inhibitors of JMJD2A-Tudor Domain; Potency, µM (series often up to 114 µM), most hits filed as inhibitors; hit rate 4.4% among 390,000; Lysine-specific demethylase 4A (Homo sapiens), O75164; AID 504339, 2011; AlphaScreen JMJD2A-Tudor / H3K4me3 peptide binding; further: nearly all actives have a fitted effect of over 50% in size
# G9a inh-2: qHTS Assay for Inhibitors of Histone Lysine Methyltransferase G9a: Hit Confirmation | shares compounds with JMJD2A Tudor inh | G9a H3K9 monomethylation, AlphaScreen, 2 h | Potency, µM, actives largely listed as inhibitors | hit rate 89% among 370; further: nearly all actives have a fitted effect of over 65% in size
# RGS4 confirm: qHTS for Inhibitors of Regulator of G Protein Signaling(RGS) 4: Hit Validation | shares compounds with JMJD2A Tudor inh | RGS4 GAP activity, Transcreener GDP fluorescence polarization | Potency, µM, hits mostly inhibitors | hit rate 80% among 25
# Target sequence (P49798 whole entry, looked up): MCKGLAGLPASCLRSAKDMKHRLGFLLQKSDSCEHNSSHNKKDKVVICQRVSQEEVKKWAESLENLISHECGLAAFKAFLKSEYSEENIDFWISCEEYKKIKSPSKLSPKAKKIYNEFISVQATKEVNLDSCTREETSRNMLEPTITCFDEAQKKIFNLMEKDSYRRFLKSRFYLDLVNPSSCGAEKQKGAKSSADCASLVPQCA
# A number is an active result; - = inactive; ? = inconclusive; . = no result given; [ ] = another dose, or the depositor's remark. The call rests on the fitted dose curve; in most records, active means well fitted curve in the direction sought with a large enough effect; inconclusive means small, poorly fitted or top-dose-only effect, or another doubt; inactive means no such curve, though single readings can be large; an effect the other way counts as inactive or inconclusive.
SMILES,BAZ2B inh,L3MBTL1 inh,G9a inh-1,HP1b binding inh,JMJD2A Tudor inh,G9a inh-2,others
Oc1cccc(/C=N/N(Cc2ccccc2)c2ccccc2)c1,?,-,-,-,?,.,
COc1ccc(Nc2oc(COc3ccccc3OC)nc2C#N)cc1,?,-,?,-,?,.,
CCN(CC)C(=O)CSc1nc(N)c(C#N)c(-c2cccs2)c1C#N,-,-,-,-,-,.,
Oc1ccccc1C=NC1=NN(c2cccc(C(F)(F)F)c2)CC1,?,?,1µM,-,?,0.8,
Cc1cc(NC(=O)CCN2CCC(C)CC2)ccc1Br,-,-,-,-,-,.,
COc1cc(=O)n(C)c2c(OC[C@@H](O)C(C)(C)O)cccc12,.,.,-[21.5 µM],.,.,.,
O=C(COc1ccc(Cl)cc1)Nc1nnc(S(=O)(=O)N2CCc3ccccc32)s1,?,.,0.891µM,-,?,44.7,
CCCn1c(CNc2ccccc2O)nc2ccccc21,?,.,?,-,?,11.2,
CC(C)(C)c1ccc(C(=O)NCC(c2cccs2)S(=O)(=O)c2ccccc2)cc1 (configuration not stated),-,.,-,-,-,.,
O=C(Nc1ccc(N2CCCC2)cc1)c1ccc(Br)o1,?,-,2.24µM,-,?,0.71,
COC(=O)c1scc(-c2ccc(C)cc2)c1S(=O)(=O)Nc1cc(C)c(Cl)cc1OC,-,.,-,-,-,.,
C(=N\Nc1nc(Nc2ccccc2)nc(Nc2ccccc2)n1)/c1ccncc1,-,-,-,-,-,.,
CCOCCOC(=O)c1[nH]c2c(c1C)C(=O)CC(c1ccc(N(C)C)cc1)C2 (configuration not stated),?,-,?,-,?,?,
CC(=O)Nc1cccc(NC(=O)Cc2csc(COc3cccc(C)c3)n2)c1,-,.,-,-,-,.,
CC1=C(C(=O)OCc2ccccc2)C(c2ccc3ccccc3c2)NC(=O)N1CCCCCC(=O)O (configuration not stated),?,-,?,-,-,.,
Cc1cc2c(s1)c1cnn(Cc3ccc(F)c(F)c3F)c(=O)c1n2C,.,.,.,.,-,.,
COc1ccc(N(Cc2cccs2)C(=O)Nc2ccccc2)cc1,-,.,-,-,-,.,
COc1ccccc1-c1nccc(NCc2cnc(C)cn2)n1,.,.,.,.,.,.,RGS4 confirm=26.7
Cc1ccc(CNc2ccc3c(c2)ncn3C)cc1,?,-,0.708µM,-,?,8.93,
O=C(Nc1nnc(-c2ccccc2)s1)C1CCCN(C(=O)c2ccoc2)C1 (configuration not stated),.,.,.,?,-,.,RGS4 confirm=24
CCN(Cc1ccccc1)Cc1c(O)ccc2c(=O)c(-c3ccccc3)c(C(F)(F)F)oc12,-,.,?,-,-,44.7,
COc1ccccc1C1NC(=O)c2n[nH]c(-c3cccs3)c21 (configuration not stated),.,.,-,-,-,.,
CC(=O)c1ccccc1OCC(O)CN1CCN(c2ccccn2)CC1 (configuration not stated),-,.,.,-,-,.,
O=C(CSC1=NCCS1)N1CCc2ccccc21,-,.,?,-,-,1.6,
Cc1nc2ccc(NC(=O)CCC3CCCC3)cc2s1,-,.,-,-,-,.,
SMILES,BAZ2B inh,L3MBTL1 inh,G9a inh-1,HP1b binding inh,JMJD2A Tudor inh,G9a inh-2,others
CCc1ccc2oc(-c3cc(N)ccc3O)nc2c1,-,-,?,-,-,?,
Cc1ccc(N2C(=O)c3cccc4c(C(=O)O)ccc(c34)C2=O)cc1,-,-,-,.,.,.,
Cc1ccc(NC(=O)CNc2ccc(OC(C)C)cc2)cc1,50µM,.,0.79µM,-,?,7.9,
Cc1nc(CC(=O)c2ccc(O)cc2O)cs1,-,.,?,-,-,.,
CCN(CC)c1ccc(NC(=O)COc2ccc(C)cc2)cc1,?,-,1.4µM,-,?,2.8,
Cc1ccc(CNc2ccc(N3CCOCC3)cc2)s1,45µM,.,?,?,50µM,10,
O=C(CN1CCN(c2ccc(F)cc2)CC1)N1CCC(Cc2ccccc2)CC1,35µM,.,?,?,11µM,16,
CCN(CC)c1ccc(NC(=O)COC(=O)C23CCC(=O)N2c2ccccc2S3)cc1 (configuration not stated),?,.,?,?,?,5,
Cc1cc2cc(C(c3nnnn3Cc3ccco3)N3CCc4ccccc43)c(=O)[nH]c2cc1C (configuration not stated),?,-,11.2µM,-,?,.,RGS4 confirm=6.7
CC(=O)C1=C(c2cccc([N+](=O)[O-])c2)N(C(C)=O)n2c(nnc2-c2ccc(C)cc2)S1,-,.,-,-,-,.,
CCc1ccccc1NC(=O)Cn1c(=O)ccc2cc(S(=O)(=O)N3CCCC3)ccc21,-,.,-,-,-,.,
CCc1ccc2c(c1)CCCN2C(=O)c1ccccc1C(=O)O,56µM,.,?,-,?,?,
COc1ccc(N2CCN(c3nc(NC(C)(C)C)nc(N4CCCCC4)n3)CC2)cc1,3.2µM,-,?,?,?,13,
Cc1[nH]c2ccccc2c1CCNS(=O)(=O)c1ccc(S(N)(=O)=O)cc1,-,.,-,-,?,.,
CCCCOC(=O)Nc1ccc(N(C)C)cc1,39.8µM,-,1.58µM,?,79.4µM,1.59,
COC(=O)c1cc(NCc2ccc3c(c2)OCO3)ccc1N1CCOCC1,?,.,?,-,?,13,
COc1ccc(C(=O)Nc2ccc(N3CCCC3)cc2)cc1OC,?,-,2.51µM,-,?,2.51,
COc1cc(SC)ccc1C(=O)N1CCN(Cc2ccc3c(c2)OCO3)CC1,-,-,-,-,-,.,
CNC1C(O)C(O)C(CO)O[C@H]1OC1C(O[C@@H]2C(O)C(O)[C@@H](N=C(N)N)C(O)C2N=C(N)N)OC(C)[C@]1(O)C=O (some centres not stated),.,.,-[2.33 µM],.,.,.,
COc1ccc(C(=O)COC(=O)CN2CC(=O)Oc3ccccc32)cc1Br,25.1µM,.,?,-,35.5µM,25.1,
COc1ccc(NC(=O)C2(c3cccs3)CCOCC2)cc1Cl,-,.,-,-,-,.,
COc1ccc(CCC(C)NCc2cccc(Br)c2)cc1 (configuration not stated),-,-,.,-,-,.,
CCN(CC)c1ccc(NC(=O)c2ccc(Br)o2)cc1,50.1µM,?,2.24µM,?,44.7µM,7.1,
Nn1c(SCC(=O)Nc2cccnc2Cl)nnc1-c1ccccc1,-,-,?,?,20µM,0.8,
COc1ccc(N2CCN(Cc3nc(N)nc(Nc4ccc(C)c(Cl)c4)n3)CC2)cc1,25.1µM,.,1.58µM,-,35.5µM,7.08,
COc1ccc(NC(=O)c2nc(SCc3ccccc3F)ncc2Cl)cc1,-,.,-,-,-,.,
Cc1csc2nc(COC(=O)c3ccccc3NC(=O)COc3ccccc3F)cc(=O)n12,?,.,-[12.7 µM],-,-,.,
